Experimental data as given in PubChem BioAssay AID2012 (Sanford-Burnham Center for Chemical Genomics, 2009).
The whole screen tested about 290,000 compounds, of which about 2,700 (0.93%) were called active. The rule behind the calls is not given here. Only a selection was taken, and actives are over-represented in it overall.

Biological target: Eukaryotic translation initiation factor 4H (Homo sapiens) (UniProt Q15056)
Assay: human eIF4H binding inhibitors, primary screen, translation initiation inhibitor project, biochemical, uHTS, fluorescence polarization (AID 2012);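 note: calls also rest on retests at 20 µM and on dose response follow-up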
Conditions: eIF4H fluorescence polarization binding assay, stronger effect = higher value

Structure (SMILES)	inhibition (at 35 µM)	inhibition (confirmation average, at 20 µM) [%]
COc1ccc(Nc2nc(=O)[nH]nc2C)cc1	3.5% (inactive)	–
Cc1cccc(NC(=O)c2sc3nc4c(c(-c5ccco5)c3c2N)CCC4)c1	82.9% (active)	90.9
Cc1cccc(OCC(=O)NCCCNC(=O)c2ccccn2)c1	-28.2% (inactive)	–
CCOc1ccc(Br)cc1S(=O)(=O)N1CCC(C(=O)O)CC1	-7.6% (inactive)	–
O=C(OCc1cc(Cl)ccc1OC(F)F)c1cccnc1	54.6% (active)	83.8
Cc1cc(/C=N/Nc2ccc([N+](=O)[O-])cn2)c(C)n1-c1cccc(C(=O)O)c1	54.4% (active)	–
Cc1ccnc(NC(=O)CCNS(=O)(=O)c2ccc(C)c(C)c2)c1	-10.9% (inactive)	–
COc1ccccc1NC(=O)CSc1nnc(C)n1CC1CCCO1 (centres undefined)	-1.3% (inactive)	–
O=C(/C=C/c1ccc2c(c1)OCO2)NCc1ccc(F)cc1	4.7% (inactive)	–
O=C1CN(C(=O)c2ccccc2F)C(c2ccc(F)cc2)c2cc(F)ccc2N1 (centres undefined)	-4.2% (inactive)	–
C=CCOc1ccc(C(=O)Nc2ccccc2C(=O)N2CCCC2)cc1	0.5% (inactive)	–
COc1cc(C(=O)OCC(=O)NC(C)CCc2ccccc2)cc(OC)c1OC (centres undefined)	5.2% (inactive)	–
CCC(C)[C@H](NC(=O)N1CCn2c1nc1ccccc12)C(=O)NCc1ccc(OC)cc1 (some centres undefined)	-4.4% (inactive)	–
CCOc1ncccc1C(=O)NCCc1ccc(OC)cc1	-1.9% (inactive)	–
Cc1cc(C(=O)COC(=O)CNC(=O)c2ccc(F)cc2)c(C)n1Cc1ccco1	86.4% (inactive)	-10.3
O=[N+]([O-])c1cc([N+](=O)[O-])c(Oc2cc(F)cc(F)c2F)cc1NN1CCCCC1	0.2% (inactive)	–
Cc1ccc(OCC(=O)c2cc(C)n(Cc3ccco3)c2C)c([N+](=O)[O-])n1	101% (active)	86.9
CCC(C(=O)NC1CCCC1)N(C(=O)Cn1nnc(-c2ccc(C)o2)n1)c1ccc(OC)c(OC)c1 (centres undefined)	5.7% (inactive)	–
Cc1ccc(NC(=O)c2cccnc2C(=O)Nc2ccc(C)cc2)cc1	4% (active)	65.7
COCCNC(=O)c1ccccc1NS(=O)(=O)c1ccc(C)c([N+](=O)[O-])c1	9.2% (inactive)	–
CCCCSCCCNC(=O)C1CCC(CNS(=O)(=O)c2ccc(NC(C)=O)cc2)CC1 (centres undefined)	2.4% (inactive)	–
Cc1c(OC(C)C(=O)N[C@@H](Cc2ccccc2)C(=O)O)ccc2c3c(c(=O)oc12)CCCC3 (some centres undefined)	5.5% (inactive)	–
CN(CC1CCCN(CCc2cccc(C(F)(F)F)c2)C1)C(=O)c1ccc2nc[nH]c2c1 (centres undefined)	-2% (inactive)	–

Structure (SMILES)	inhibition (at 35 µM)	inhibition (confirmation average, at 20 µM) [%]
O=C(CC12CC3CC(CC(C3)C1)C2)NCc1ccco1	-1% (inactive)	–
O=C(O)CCCC(=O)N1N=C(c2ccco2)CC1c1ccco1 (centres undefined)	7.4% (inactive)	–
Cc1cc(C)c(C(N)=O)c(Cl)n1	19.4% (active)	93.1
Cn1c(-c2ccco2)nc2cc3ccccc3cc21	4.9% (inactive)	–
O=C(c1ccc(CS(=O)(=O)c2ccccc2)o1)N1CCN(c2ccccc2)CC1	93.4% (active)	73.1
Nc1ncc(CN2CCCC(C(=O)Nc3ccc(-c4ccco4)cc3)C2)cn1 (centres undefined)	-17.3% (inactive)	–
COc1ccccc1NC(=S)N1CCN(c2ccc(F)cc2)CC1	-0.9% (inactive)	–
C/C(=N\NC(=O)CC(C)C)c1c(C(F)(F)F)[nH]n(-c2nc3ccccc3s2)c1=O	-5.6% (inactive)	–
CC(=O)c1cccc(NC(=O)C2CCN(C(=O)c3ccccc3Cl)CC2)c1	3.5% (inactive)	–
Cc1ccsc1-c1cc(C(=O)O)c2c(ccc3ccccc32)n1	30.1% (inactive)	–
Cc1c(-c2ccccc2)cn2c1-c1ccc(C)n1CC2	90.6% (active)	–
O=C(NCCCc1ccccc1)C(=O)NCC1OCCN1S(=O)(=O)c1ccccc1 (centres undefined)	-4.1% (inactive)	–
COc1ccc(OC)c(C(O)c2nc3ccccc3n2C)c1 (centres undefined)	-3.8% (inactive)	–
COc1ccc(NS(=O)(=O)c2ccc(N3CCOCC3)c(NC(=O)c3ccccc3Br)c2)cc1	-4.7% (inactive)	–
CCn1cc(C(=O)NCCC(=O)NCCO)c(=O)c2cc3c(cc21)OCO3	13.7% (inactive)	–
CN1/C(=C\C(=O)c2oc3ccccc3c2N)C(C)(C)c2ccccc21	-2.5% (inactive)	–
Cc1ccc(CNC(=O)C(=O)c2cn(CC(=O)N3CCOCC3)c3ccccc23)cc1	-6.1% (inactive)	–
Cc1cc(C(=O)COC(=O)C2CC2)c(C)n1-c1ccc(F)cc1	4.9% (active)	52.5
COc1ccc(Cc2nnc(NC(=O)Cc3cccs3)s2)cc1	71.3% (active)	–
CCN(CC)CCOc1ccc2c(c1)C(=NNC(=O)c1ccccn1)c1cc(OCCN(CC)CC)ccc1-2	-3% (active)	83.6
CC(C)CC(O)C1CCN(C(=O)CCc2nnc(-c3ccc4c(c3)OCO4)o2)CC1 (centres undefined)	11.1% (inactive)	–
CC(C)n1c(COc2ccccc2)nc2ccccc21	-1.5% (inactive)	–
Cc1nn(Cc2ccccc2)c(C)c1NS(=O)(=O)c1ccccc1	-5.2% (inactive)	–

Structure (SMILES)	inhibition (at 35 µM)	inhibition (confirmation average, at 20 µM) [%]
COc1ccc(CNC(=O)C(Cc2ccccc2)n2cccc2)cc1 (centres undefined)	1.8% (inactive)	–
O=C(Nc1ccc(Cl)c(Cl)c1)c1ccccc1NC(=O)C1CC=CCC1C(=O)O (centres undefined)	-5.2% (inactive)	–
CC(C)CN(CC(C)C)C(=O)CN1c2cccc3cccc(c23)S1(=O)=O	-14.9% (inactive)	–
O=C(CCc1ccccc1)NNC(=O)COc1ccc(Cl)cc1	0.4% (inactive)	–
COC(=O)c1ccccc1NC(=O)CSc1n[nH]c(-c2ccncc2)n1	3.3% (inactive)	–
COc1ccc(Nc2cc(Cl)ccc2C(=O)O)cn1	96.9% (active)	74
COc1ccc(CN2CC(C(=O)NCCc3ccc(Cl)cc3)CC2=O)cc1 (centres undefined)	-12.2% (inactive)	–
CCOc1ccc(N(C)S(=O)(=O)c2cnc[nH]2)cc1	-1% (inactive)	–
Cn1c(N)cc(-c2ccc(F)cc2)c(C#N)c1=O	-11% (active)	108
COc1ccccc1C(=O)COC(=O)CNS(=O)(=O)c1ccc(NC(C)=O)cc1	-9.9% (inactive)	–
Cc1cccc(NS(=O)(=O)c2ccc(-c3cnc(C4CC4)o3)cc2)c1	-2.4% (inactive)	–
CCCC(=O)C1CCN(Cc2ccccc2)CC1	7.7% (active)	89.5
Cc1ccc(-c2csc(N(Cc3ccco3)C(=O)c3cccs3)n2)cc1	-15.6% (inactive)	–
CN1CCCC(OC(=O)COc2ccc(Br)cc2)C1 (centres undefined)	99.9% (active)	84.2
Oc1cccc(/C=N/Nc2ccc(Cl)nn2)c1O	24.2% (inactive)	–
Cc1ccccc1CN1CCC(C(=O)Nc2ccc(Oc3cccnc3)cc2)CC1	-4.5% (inactive)	–
CCOc1ccc(NC(=O)c2cccc3c2C(=O)N(CC2CCCO2)C3)cc1 (centres undefined)	3% (inactive)	–
COc1ccc(CN2CCN(C(=O)CCC(=O)Nc3nnc(C(C)C)s3)CC2)cc1F	-7.1% (inactive)	–
O=C(CN(C(=O)CCC(=O)Nc1nccs1)c1ccc(F)cc1)NCc1ccc2c(c1)OCO2	-1.4% (inactive)	–
c1coc(-c2nc3nc4ccccc4n3nc2-c2ccco2)c1	73.4% (active)	–
Cc1cccc(NC(=O)/C(=C\c2ccco2)NC(=O)c2ccccc2)c1	57.6% (active)	–
CN(C)S(=O)(=O)N1CCC(Oc2cccc(C(=O)NCCCC3CCCC3)c2)CC1	-18.3% (inactive)	–
O=C(CCc1ccccc1)Nc1ccnn1C1CCN(Cc2ccc(OCCO)cc2)CC1	5.2% (inactive)	–

Structure (SMILES)	inhibition (at 35 µM)	inhibition (confirmation average, at 20 µM) [%]
Cn1cccc1/C=C1\SC(=O)N(CC(=O)Nc2ccc(F)cc2)C1=O	1.6% (inactive)	–
Cc1ccn2c(c1)nc(=O)c1cc(S(=O)(=O)N3CCC(C)CC3)ccc12	-3.5% (inactive)	–
CN(C(=O)c1cc2c(=O)n3ccccc3nc2s1)C1CCCCC1	-4.1% (inactive)	–
CC(Cc1ccccc1)C(=O)N(C)Cc1ccccc1 (centres undefined)	-2.7% (inactive)	–
Cc1[nH]n(C(N)=S)c(=O)c1N=Nc1ccc(Cl)cc1Cl	13.7% (inactive)	–
O=[N+]([O-])c1ccccc1/C=C/CN1CCCC(CO)C1 (centres undefined)	-4.3% (inactive)	–
CS(=O)(=O)Nc1ccccc1N=C(c1ccccc1)c1ccccc1	1.1% (inactive)	–
Cc1ccc(-c2nn(-c3ccccc3)cc2/C=C2\SC(=S)N(CCCCCC(=O)O)C2=O)o1	78.9% (active)	68.5
C=CCN1C(=O)C2(OCCCO2)c2cccc(Cl)c21	0.1% (inactive)	–
Cc1ccc(NS(=O)(=O)c2ccc(F)cc2)nc1	-7.9% (inactive)	–
O=C(CSc1ncn[nH]1)N/N=C/c1ccc(F)cc1	-1.2% (inactive)	–
O=C(c1ccc(S(=O)(=O)N2CCOCC2)cc1)N1CCN(c2ccccc2)CC1	-4.2% (inactive)	–
CCNCc1cc2cc(C)ccc2[nH]c1=O	24% (inactive)	–
O=C(OCc1ccc(-c2ccccc2)cc1)c1cccc(O)c1	-0.5% (inactive)	–
CC(=O)Nc1ccc(/C=N/Nc2ccc(C(=O)c3c(C)cc4ccccn34)cc2[N+](=O)[O-])cc1	8.5% (inactive)	–
CCc1ccc(NC(=O)CN2CCC(C(=O)c3ccc(OC)cc3)CC2)cc1	-2.2% (inactive)	–
C=CCNC(=O)/C=C/c1ccc(C(C)C)cc1	3.9% (inactive)	–
Cn1c(CCNS(=O)(=O)c2ccc(F)cc2)nnc1SCc1cccnc1	-0.9% (inactive)	–
O=[N+]([O-])c1ccccc1/C=N/n1c(COc2ccccc2)n[nH]c1=S	-1.1% (inactive)	–
CN1CCN(C(=O)c2ccc(NS(=O)(=O)c3ccccc3)cc2)CC1	-6.4% (inactive)	–
CCOC(=O)N1CCN(C(=O)COc2ccc(Br)cc2)CC1	5.2% (inactive)	–
